target: PADI4, Q9UM07; assay: log2 enrichment score relative to parent PADI4_3 peptide (binding to PADI4); higher = tighter binding than parent; conditions: CaCl2: 10 mM
Experimental: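 Deep mutational scan of the cyclic peptide PADI4_3 (ClAc-D-Tyr1 initiator, thioether-cyclised to Cys12, C-terminal Gly plus HA tag, mRNA-displayed). Positions 2-11 were each randomised by NNK codons; Met was reprogrammed as N-methyl-alanine (MeA). One round of equilibrium panning against bead-immobilised human PADI4 (100 nM, 10 mM CaCl2, RT). Log2 enrichment (bound/input frequency) relative to the parent sequence (0 = parent), mean of three independent selections.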

PADI4, Q9UM07, sequence (Q9UM07 whole entry): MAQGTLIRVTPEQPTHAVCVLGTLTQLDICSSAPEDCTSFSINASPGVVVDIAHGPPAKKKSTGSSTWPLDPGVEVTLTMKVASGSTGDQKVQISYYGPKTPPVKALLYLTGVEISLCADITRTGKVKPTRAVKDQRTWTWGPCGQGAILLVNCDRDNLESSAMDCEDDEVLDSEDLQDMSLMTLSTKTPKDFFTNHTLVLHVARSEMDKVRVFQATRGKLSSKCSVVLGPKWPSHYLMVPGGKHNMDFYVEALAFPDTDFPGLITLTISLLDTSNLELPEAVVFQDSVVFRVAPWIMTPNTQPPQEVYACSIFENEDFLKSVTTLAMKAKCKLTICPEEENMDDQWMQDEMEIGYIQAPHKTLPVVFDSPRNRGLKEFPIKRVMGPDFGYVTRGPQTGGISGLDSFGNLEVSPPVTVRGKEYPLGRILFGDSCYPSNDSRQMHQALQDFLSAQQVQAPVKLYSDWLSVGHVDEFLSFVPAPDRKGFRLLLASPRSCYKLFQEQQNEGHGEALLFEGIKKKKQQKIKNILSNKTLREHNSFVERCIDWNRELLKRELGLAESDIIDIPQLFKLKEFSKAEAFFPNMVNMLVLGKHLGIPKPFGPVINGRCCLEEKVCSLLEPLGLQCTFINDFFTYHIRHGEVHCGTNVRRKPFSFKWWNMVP

Binder	log2 enrichment score
YRDHHYRHLKYCG [PADI4_3_P9L P9L]	-2.12
YRDAHYRHPKYCG [PADI4_3_H4A H4A]	-1.88
YRDHHYNHPKYCG [PADI4_3_R7N R7N]	1.37
YRLHHYRHPKYCG [PADI4_3_D3L D3L]	-2.88
YRDHGYRHPKYCG [PADI4_3_H5G H5G]	-3.73
YRDHHYRHAKYCG [PADI4_3_P9A P9A]	-1.66
YNDHHYRHPKYCG [PADI4_3_R2N R2N]	-2.77
YRDHHYRHIKYCG [PADI4_3_P9I P9I]	-1.78
YQDHHYRHPKYCG [PADI4_3_R2Q R2Q]	-1.6
YRDHHYRHGKYCG [PADI4_3_P9G P9G]	-2.45
YRDHHGRHPKYCG [PADI4_3_Y6G Y6G]	-1.54
YRDHNYRHPKYCG [PADI4_3_H5N H5N]	-3.38
YRIHHYRHPKYCG [PADI4_3_D3I D3I]	-4.17
YRAHHYRHPKYCG [PADI4_3_D3A D3A]	-2.97
YRDGHYRHPKYCG [PADI4_3_H4G H4G]	-3.75
YRDHQYRHPKYCG [PADI4_3_H5Q H5Q]	-3.72
YRDHHYQHPKYCG [PADI4_3_R7Q R7Q]	-0.31
YRDHHYIHPKYCG [PADI4_3_R7I R7I]	-1.67
YRDHHYRHPGYCG [PADI4_3_K10G K10G]	-2.43
YRDHHYRHPKACG [PADI4_3_Y11A Y11A]	-4.24

Binder	log2 enrichment score
YRDHHYRHPKICG [PADI4_3_Y11I Y11I]	-3.77
YRDHIYRHPKYCG [PADI4_3_H5I H5I]	-3.45
YRNHHYRHPKYCG [PADI4_3_D3N D3N]	-2.8
YRDHHNRHPKYCG [PADI4_3_Y6N Y6N]	-2.28
YRDHHYRAPKYCG [PADI4_3_H8A H8A]	-3.62
YLDHHYRHPKYCG [PADI4_3_R2L R2L]	-0.745
YRDHHYRHPKNCG [PADI4_3_Y11N Y11N]	-3.81
YRDHHYRHPKQCG [PADI4_3_Y11Q Y11Q]	-4.43
YRDQHYRHPKYCG [PADI4_3_H4Q H4Q]	-0.57
YRDHHYRHPLYCG [PADI4_3_K10L K10L]	0.693
YRDHHYLHPKYCG [PADI4_3_R7L R7L]	-2.09
YRDHHLRHPKYCG [PADI4_3_Y6L Y6L]	-1.7
YRDIHYRHPKYCG [PADI4_3_H4I H4I]	-2.05
YRDHHYAHPKYCG [PADI4_3_R7A R7A]	0.206
YRDHHARHPKYCG [PADI4_3_Y6A Y6A]	-1.95
YRDHHYRHQKYCG [PADI4_3_P9Q P9Q]	-1.71
YRDNHYRHPKYCG [PADI4_3_H4N H4N]	-2.71
YRDHHYRLPKYCG [PADI4_3_H8L H8L]	-3.01
YRDHHYRIPKYCG [PADI4_3_H8I H8I]	-3.37
YRDHHYRHPAYCG [PADI4_3_K10A K10A]	-1.7

Binder	log2 enrichment score
YRDHHYRNPKYCG [PADI4_3_H8N H8N]	-2.87
YRQHHYRHPKYCG [PADI4_3_D3Q D3Q]	-3.32
YIDHHYRHPKYCG [PADI4_3_R2I R2I]	-1.38
YRDHHYRHPKGCG [PADI4_3_Y11G Y11G]	-4.17
YRDHLYRHPKYCG [PADI4_3_H5L H5L]	-3.61
YRDHAYRHPKYCG [PADI4_3_H5A H5A]	-2.12
YRDHHYRGPKYCG [PADI4_3_H8G H8G]	-3.99
YRDHHYRHPNYCG [PADI4_3_K10N K10N]	-1.77
YRDHHYRHNKYCG [PADI4_3_P9N P9N]	-2.01
YRDHHYRHPQYCG [PADI4_3_K10Q K10Q]	-1.09
YRDHHYRHPKLCG [PADI4_3_Y11L Y11L]	-3.94
YRDHHYGHPKYCG [PADI4_3_R7G R7G]	-2.58
YGDHHYRHPKYCG [PADI4_3_R2G R2G]	-3.89
YRDHHQRHPKYCG [PADI4_3_Y6Q Y6Q]	-1.94
YADHHYRHPKYCG [PADI4_3_R2A R2A]	-2.77
YRGHHYRHPKYCG [PADI4_3_D3G D3G]	-3.8
YRDHHYRQPKYCG [PADI4_3_H8Q H8Q]	-3.37
YRDHHYRHPIYCG [PADI4_3_K10I K10I]	2.81
YRDHHIRHPKYCG [PADI4_3_Y6I Y6I]	-2.71
